Results from PubChem BioAssay (NCATS).
Inconclusive results are not listed. A call without a number means that no potency is given here. Unmarked numbers belong to inactive results. Calls of active or inactive are those of the source. The call rests on the fitted dose curve; in most records, active means well fitted curve in the direction sought with a large enough effect; inconclusive means small, poorly fitted or top-dose-only effect, or another doubt; inactive means no such curve, though single readings can be large; an effect the other way counts as inactive or inconclusive.

What was measured:
[1] = target: Rap guanine nucleotide exchange factor 3 (Homo sapiens) (UniProt O95398); experiment: Confirmatory qHTS for agonist of cAMP-regulated guanine nucleotide exchange factor 3 (EPAC1) (AID 1645881);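 further: EPAC1 catalysed release of BODIPY-GDP from Rap1B seen as fluorescence loss; nearly all actives have a fitted effect of over 75% in size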
[2] = target: Rap guanine nucleotide exchange factor 4 (Homo sapiens) (UniProt Q8WZA2); experiment: Confirmatory qHTS for agonist of cAMP-regulated guanine nucleotide exchange factor 4 (EPAC2) (AID 1645884);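 further: nucleotide exchange releases bodipy-GDP from Rap1 and this lowers its fluorescence; nearly all actives have a fitted effect of over 65% in size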
[3] = target: Rap guanine nucleotide exchange factor 4 (Homo sapiens) (UniProt Q8WZA2); experiment: Confirmatory qHTS for antagonist of cAMP-regulated guanine nucleotide exchange factor 4 (EPAC2) (AID 1645885); further: nearly all actives have a fitted effect of over 25% in size; further: potency means the concentration at half of the fitted maximal effect
[4] = target: Rap guanine nucleotide exchange factor 3 (Homo sapiens) (UniProt O95398); experiment: Counterscreen qHTS for antagonist of cAMP-regulated guanine nucleotide exchange factor 3 (EPAC1) (AID 1645888);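 further: fluorescence loss as bound BODIPY-GDP is released from Rap1B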
Summary of the method: (§1)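 Measured: fluorescence of BODIPY-GDP bound to Rap1B, which falls as exchange proceeds. Conditions include 50 uM competing GDP, 5 and 30 min reads, and a later cAMP challenge for antagonist detection.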

[5] = target: Rap guanine nucleotide exchange factor 3 (Homo sapiens) (UniProt O95398); experiment: Counterscreen qHTS for agonist of cAMP-regulated guanine nucleotide exchange factor 3 (EPAC1) (AID 1645889); further: nearly all actives have a fitted effect of over 40% in size
Summary of the method: as §1

Sequence of Rap guanine nucleotide exchange factor 4 (Homo sapiens) (Q8WZA2 whole entry, looked up): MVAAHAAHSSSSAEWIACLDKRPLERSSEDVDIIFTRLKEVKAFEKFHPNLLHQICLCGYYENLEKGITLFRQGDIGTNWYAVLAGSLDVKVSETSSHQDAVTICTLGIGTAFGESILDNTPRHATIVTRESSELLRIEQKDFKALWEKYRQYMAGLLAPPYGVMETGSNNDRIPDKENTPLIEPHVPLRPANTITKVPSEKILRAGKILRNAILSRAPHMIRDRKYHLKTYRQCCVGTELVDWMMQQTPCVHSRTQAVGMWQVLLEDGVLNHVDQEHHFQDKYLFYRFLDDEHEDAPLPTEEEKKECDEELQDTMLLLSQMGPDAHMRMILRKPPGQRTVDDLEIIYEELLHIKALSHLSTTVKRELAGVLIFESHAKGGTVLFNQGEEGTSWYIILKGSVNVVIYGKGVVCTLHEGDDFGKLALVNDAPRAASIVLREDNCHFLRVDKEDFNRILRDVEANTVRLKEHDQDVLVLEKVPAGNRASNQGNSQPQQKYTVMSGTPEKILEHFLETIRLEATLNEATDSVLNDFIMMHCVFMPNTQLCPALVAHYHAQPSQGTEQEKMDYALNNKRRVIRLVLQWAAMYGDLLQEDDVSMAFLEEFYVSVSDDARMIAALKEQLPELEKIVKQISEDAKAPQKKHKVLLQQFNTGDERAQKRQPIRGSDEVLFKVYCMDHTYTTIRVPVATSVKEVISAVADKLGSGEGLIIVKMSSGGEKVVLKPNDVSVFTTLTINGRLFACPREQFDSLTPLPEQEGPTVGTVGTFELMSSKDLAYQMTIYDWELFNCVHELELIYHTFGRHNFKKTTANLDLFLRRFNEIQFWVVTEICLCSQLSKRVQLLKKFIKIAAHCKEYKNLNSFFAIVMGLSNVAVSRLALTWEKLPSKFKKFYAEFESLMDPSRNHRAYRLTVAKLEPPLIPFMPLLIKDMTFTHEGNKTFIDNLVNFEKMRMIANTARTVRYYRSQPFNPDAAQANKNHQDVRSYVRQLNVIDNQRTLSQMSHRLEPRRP
Sequence of Rap guanine nucleotide exchange factor 3 (Homo sapiens) (O95398 whole entry, looked up): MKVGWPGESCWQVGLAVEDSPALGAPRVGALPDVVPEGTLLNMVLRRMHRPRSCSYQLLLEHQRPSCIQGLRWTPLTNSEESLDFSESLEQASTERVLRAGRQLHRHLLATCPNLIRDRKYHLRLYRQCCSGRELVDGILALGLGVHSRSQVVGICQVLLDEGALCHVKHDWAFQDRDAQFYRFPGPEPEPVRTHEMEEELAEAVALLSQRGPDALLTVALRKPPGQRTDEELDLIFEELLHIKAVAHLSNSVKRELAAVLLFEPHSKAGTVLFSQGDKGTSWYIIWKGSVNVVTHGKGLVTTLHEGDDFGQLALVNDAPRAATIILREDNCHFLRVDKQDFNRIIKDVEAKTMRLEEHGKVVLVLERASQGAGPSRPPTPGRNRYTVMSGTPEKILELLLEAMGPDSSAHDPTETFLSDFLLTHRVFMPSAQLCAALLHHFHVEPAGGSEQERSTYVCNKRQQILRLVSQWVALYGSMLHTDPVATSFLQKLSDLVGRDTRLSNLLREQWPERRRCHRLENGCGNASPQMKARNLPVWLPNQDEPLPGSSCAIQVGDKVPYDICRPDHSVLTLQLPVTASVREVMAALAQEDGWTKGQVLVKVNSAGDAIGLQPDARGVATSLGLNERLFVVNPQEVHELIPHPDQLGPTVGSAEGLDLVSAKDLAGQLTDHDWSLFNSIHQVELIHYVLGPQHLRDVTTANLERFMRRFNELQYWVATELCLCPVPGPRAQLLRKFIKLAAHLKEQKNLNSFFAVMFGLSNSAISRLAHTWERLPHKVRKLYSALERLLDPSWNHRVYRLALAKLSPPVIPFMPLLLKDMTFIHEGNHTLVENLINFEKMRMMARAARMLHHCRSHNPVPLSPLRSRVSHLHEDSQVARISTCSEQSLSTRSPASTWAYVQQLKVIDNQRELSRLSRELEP

Row | SMILES | Potency [1] | activation [2] | Potency [3] | activity change, negative = inhibition [4] | activation [5] | Potency [2] | Potency [4] | Potency [5]
1 | O=C(N/N=C/c1ccccc1O)c1cccc(C(F)(F)F)c1 | inactive | 5.14% [at 17.1 µM, percent relative to cAMP agonist control] | inactive | -7.23% [at 30.8 µM] | 8.8% [at 30.8 µM] | – | – | –
2 | CC1(Cc2ccccc2Cl)C(=O)Nc2ccc(OC(F)(F)F)cc21 (stereo not given) | inactive | 0.883% [at 17.1 µM, percent relative to cAMP agonist control] | inactive | -9.83% [at 30.8 µM] | 5.61% [at 30.8 µM] | – | – | –
3 | O=c1ccc(-c2ccccc2)nn1Cc1ccc(F)cc1Cl | inactive | – | inactive | – | – | inactive | inactive | inactive
4 | CCOC(=O)C1CCc2c(ccc3ccccc23)N1CCC#N (stereo not given) | inactive | 0.813% [at 17.1 µM, percent relative to cAMP agonist control] | inactive | -15.2% [at 30.8 µM] | 2.64% [at 30.8 µM] | – | – | –
5 | COc1ccc(OCC(=O)NCc2ccc3c(c2)CCN3C(=O)c2cccc(C)c2)cc1 | inactive | – | inactive | – | – | inactive | inactive | inactive
6 | N#CC(c1nc2ccccc2nc1OCCO)S(=O)(=O)c1ccccc1 (stereo not given) | inactive | -1.2% [at 17.1 µM, percent relative to cAMP agonist control] | inactive | -25.3% [at 30.8 µM] | 20.5% [at 30.8 µM] | – | – | –
7 | Cc1ccc(-c2nnc(Nc3ccc(OCC(N)=O)cc3)c3ccccc23)cc1S(N)(=O)=O | inactive | – | inactive | – | – | inactive | inactive | inactive
8 | COc1cc(/C=C2\SC(=O)N(CC(=O)Nc3ccc(C)cc3)C2=O)cc(Cl)c1OCC(=O)O | inactive | – | inactive | – | – | inactive | inactive | inactive
9 | O=C(Nc1ccccc1C(=O)O)c1cccc(S(=O)(=O)Nc2ccc(Br)cc2)c1 | inactive | – | 42.6 µM (active) | – | – | inactive | inactive | inactive
10 | Nc1ccc(C(=O)N/N=C/c2cn(Cc3ccccc3F)c3ccccc23)cc1 | inactive | 7.25% [at 17.1 µM, percent relative to cAMP agonist control] | inactive | 31.2% [at 30.8 µM] | 39.9% [at 30.8 µM] | – | – | –
11 | CC(Oc1ccc(Cl)cc1Cl)C(=O)NC1=NN(c2ccccc2)C(=O)C1 (stereo not given) | inactive | – | inactive | – | – | inactive | inactive | inactive
12 | CCC(CC)c1nnc(NC(=O)CSCc2c(C)noc2C)s1 | inactive | – | inactive | – | – | inactive | inactive | inactive
13 | C[C@@H]1COC(=O)[C@H](NC(=O)OCC2c3ccccc3-c3ccccc32)C/C=C\C[C@@H](CC(=O)N[C@H](CO)Cc2ccccc2)C(=O)N1 | inactive | 2.82% [at 17.1 µM, percent relative to cAMP agonist control] | inactive | -6.46% [at 30.8 µM] | -0.359% [at 30.8 µM] | – | – | –
14 | C[C@@H]1CC=C[C@@H]2[C@H]1C(=O)N(Cc1ccccc1)[C@H]2c1ccccc1Br | inactive | – | inactive | – | – | inactive | inactive | inactive
15 | NS(=O)(=O)c1ccc(CCNC(=O)Cc2ccc(S(=O)(=O)N3CCCC3)s2)cc1 | inactive | 2.8% [at 17.1 µM, percent relative to cAMP agonist control] | inactive | 7.67% [at 30.8 µM] | 24% [at 30.8 µM] | – | – | –
16 | Cc1ccc(C)c(Nc2cc(C)nc(-c3ccccc3O)n2)c1 | inactive | 10% [at 17.1 µM, percent relative to cAMP agonist control] | inactive | -8.51% [at 30.8 µM] | 7.83% [at 30.8 µM] | – | – | –
17 | O=C(Nc1ccc(Br)cc1C(=O)O)c1ccc2c(c1)C(=O)N(Cc1ccccc1)C2=O | inactive | – | inactive | – | – | inactive | inactive | inactive
18 | COc1ccc(C(=O)Nc2ccccc2-c2nnn(CC(N)=O)n2)cc1 | inactive | – | inactive | – | – | inactive | inactive | inactive
19 | CS(=O)(=O)N1CCN(c2ccc([N+](=O)[O-])c(NCc3ccc(Cl)cc3)c2)CC1 | inactive | -0.717% [at 17.1 µM, percent relative to cAMP agonist control] | inactive | -6.75% [at 30.8 µM] | 12% [at 30.8 µM] | – | – | –
20 | O=C(NCc1ccccc1)C(c1ccc(-c2ccccc2)cc1)n1c(=O)c(-c2ccco2)nc2ccccc21 (stereo not given) | inactive | -1.87% [at 17.1 µM, percent relative to cAMP agonist control] | inactive | 1.9% [at 30.8 µM] | 21.4% [at 30.8 µM] | – | – | –
21 | CCCN1C(=O)c2ccccc2NC1c1ccc(OC)c(CSc2ccccn2)c1 (stereo not given) | inactive | – | inactive | – | – | inactive | inactive | inactive
